Screens from PubChem BioAssay.
Compounds with a hit are over-represented: about 2.6% of the library has one in this group of screens.
IDE inh – inhibitors of human insulin-degrading enzyme in cells | AID 434962 | HEK cells, FAbetaB cleavage, fluorescence polarization | 320,000 compounds, 0.41% hits | inhibition, % at 5.59 µM;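 active = percent inhibition above the average of all tested compounds plus 3 SD, set per screening campaign, cut at about 16% in these data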;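 also: IDE supplied by intact live HEK cells; FP after avidin binding of uncleaved biotin substrate so inhibition keeps polarization high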
Target sequence (P14735 whole entry, looked up): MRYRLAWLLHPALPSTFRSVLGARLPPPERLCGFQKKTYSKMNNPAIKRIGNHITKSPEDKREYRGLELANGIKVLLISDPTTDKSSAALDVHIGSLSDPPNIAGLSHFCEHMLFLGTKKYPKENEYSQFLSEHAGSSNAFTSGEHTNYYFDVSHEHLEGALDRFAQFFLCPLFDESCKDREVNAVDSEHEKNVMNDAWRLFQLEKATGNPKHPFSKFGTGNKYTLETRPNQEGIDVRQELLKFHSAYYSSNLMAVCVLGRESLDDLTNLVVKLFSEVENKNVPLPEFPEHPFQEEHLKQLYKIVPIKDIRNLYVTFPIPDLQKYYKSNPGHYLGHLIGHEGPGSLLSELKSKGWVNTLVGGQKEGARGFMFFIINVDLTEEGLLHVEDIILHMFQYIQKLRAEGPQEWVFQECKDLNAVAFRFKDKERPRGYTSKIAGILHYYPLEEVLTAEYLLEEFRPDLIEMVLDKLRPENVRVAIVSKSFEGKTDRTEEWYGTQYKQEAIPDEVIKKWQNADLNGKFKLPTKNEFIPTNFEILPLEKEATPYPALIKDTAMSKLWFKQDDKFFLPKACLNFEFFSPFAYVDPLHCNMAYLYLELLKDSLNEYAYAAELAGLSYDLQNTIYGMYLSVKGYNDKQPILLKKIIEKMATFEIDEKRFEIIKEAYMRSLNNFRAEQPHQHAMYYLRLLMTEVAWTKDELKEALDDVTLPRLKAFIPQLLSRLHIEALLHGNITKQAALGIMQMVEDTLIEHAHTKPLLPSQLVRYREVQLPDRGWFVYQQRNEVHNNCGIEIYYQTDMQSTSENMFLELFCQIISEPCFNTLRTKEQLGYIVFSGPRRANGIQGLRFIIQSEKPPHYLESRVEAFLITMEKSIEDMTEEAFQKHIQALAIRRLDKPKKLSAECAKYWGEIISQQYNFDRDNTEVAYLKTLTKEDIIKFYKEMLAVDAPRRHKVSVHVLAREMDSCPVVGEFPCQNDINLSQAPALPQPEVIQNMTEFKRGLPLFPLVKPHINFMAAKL
IDE act – activators of human insulin-degrading enzyme in cells | P14735 | HEK cells, FAbeta-B cleavage, fluorescence polarization; 0% vehicle, 100% cell-free pure enzyme wells | activation, % at 5.96 µM | 340,000 compounds, 0.073% hits | AID 493087;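 active = activation above the mean of all tested compounds plus 3 SD, set per screening campaign, cut at about 17% in these data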
TPT1 inhibitor – inhibitors of Candida albicans tRNA 2'-phosphotransferase TPT1; 300,000 compounds, 0.81% hits; recombinant caTPT1, FP RNA substrate dephosphorylation; inhibition, % at 5 µM;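 active = inhibition above the mean of all tested compounds plus 3 SD, set per screening campaign, cut at about 24% in these data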
CRFBP-R2 agonist – agonists of human CRF-binding protein/CRF-R2 receptor complex. 350,000 compounds, 0.46% hits. activation, % at 13.2 µM. HEK293 CRF-R2/CRF-BP, calcium dye fluorescence (FLIPR); percent of saturating CRF peptide response;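 active = activation of at least 50%, plus an integration ratio under a set limit after plate pattern correction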
CRFBP-R2 block – CRF-BP/CRF-R2 complex antagonism | HEK293 CRF-R2/CRF-BP, CRF-induced calcium fluorescence | inhibition, % at 11.8 µM | 350,000 compounds, 0.59% hits | AID 588475;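 active = inhibition of the ligand-induced calcium signal above about 50% at the single tested concentration, limit read from the data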
Myeloid diff 2 – myeloid differentiation induction | AID 624256 | calls only at 10 µM | ER-HoxA9 myeloid progenitors, lysozyme-GFP differentiation, flow cytometry | 360,000 compounds, 1% hits;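 active = normalized GFP-positive differentiation at or above the plate's own cutoff, the solvent-only control mean plus 3 SD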;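 also: cells exposed to compound for four days before flow analysis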
Numbers stand for hits; 0 = inactive; ? = inconclusive; - = no result given; + = active, no number.

SMILES	IDE inh	IDE act	TPT1 inhibitor	CRFBP-R2 agonist	CRFBP-R2 block	Myeloid diff 2
Cc1ccccc1C(=O)Nc1ccc(N2CCN(C)CC2)nc1	0	0	0	0	0	+
COCCCNC(=O)CC(NS(=O)(=O)c1ccc(Cl)cc1)c1ccc(OC)cc1 (centres undefined)	0	0	0	0	0	0
Cc1cc(C)c2nc(N(CCCN(C)C)C(=O)c3ccc(S(=O)(=O)N4CC(C)OC(C)C4)cc3)sc2c1 (centres undefined)	0	0	0	0	0	0
CN(CCNC(=O)C1CCN(c2ncnc3c2nc2n3CCCCC2)CC1)Cc1ccccc1	0	0	0	0	0	+
Cc1ccccc1Nc1nc(N)[nH]c(=O)c1N=O	-	-	-	-	-	0
Cc1c(C(=O)N2CCCCC2)oc2ccccc12	0	0	-	0	0	0
Cc1ccc[n+](CC(=O)c2ccc(Cl)cc2)c1	0	0	0	0	0	0
Cc1nn(Cc2ccccc2)c(Cl)c1C(=O)OCc1nnc(-c2ccccc2)o1	0	0	0	0	0	0
Cc1ccnc(NC(=O)CNC(=O)c2ccccc2Br)c1	0	0	0	0	0	0
CCN(C[C@H]1N[C@@](Cc2ccccc2)(C(=O)OC)[C@H]2C(=O)N(Cc3ccccc3)C(=O)[C@@H]12)C(=O)Nc1ccc(C)cc1	0	0	-	0	0	0
Cc1c(C(=O)NCc2ccc(C(C)C)cc2)sc(=O)n1Cc1ccc(S(=O)(=O)N(C)C)cc1	-	-	-	-	-	+
NC(=S)N/N=C/c1ccccc1OCc1cccc(Cl)c1	0	0	0	0	0	0
CCn1c(SCC(=O)Nc2ccccc2Br)nnc1-c1cnccn1	0	0	0	0	0	0
CCc1cccc(NC(=O)CCS(=O)(=O)c2ccc(Br)cc2)c1	0	0	0	0	0	0
COc1cccc(/C=C2/C(=O)NN(c3ccccc3)C2=O)c1	-	0	-	0	0	0
CC1CCN(S(=O)(=O)c2ccc3c(c2)NC(=O)CS3)CC1	0	0	0	0	62.8	0
Cc1nn(C)c(C(=O)N/N=C/c2cccc(Oc3ccccc3)c2)c1Br	0	0	0	57.9	0	0
COc1ccc(CC(=O)NCc2cccc(Cl)c2)cc1S(=O)(=O)N1CCOCC1	-	-	-	0	0	0
Cc1nn(C(=O)c2nn(C)cc2[N+](=O)[O-])c(C)c1Br	0	0	0	0	0	0
Cc1ccc(N=Cc2nc(-c3ccc(C)cc3)oc2O)cc1	-	0	-	0	0	0
COc1ccc(CCNC(=O)c2ccc3c(c2)NC(=O)CS3)cc1OC	0	0	0	0	0	0
CC(C)(C)c1ccc(CNC(=O)c2ccc3c(c2)NC(=O)CO3)cc1	0	0	0	0	0	+
CCCCCN(C(=O)CCC(=O)OCCOc1cccc(C)c1)c1c(N)n(CCCC)c(=O)[nH]c1=O	0	0	0	0	0	0
Clc1ccccc1OCc1nc(-c2ccc(Br)o2)no1	0	0	0	0	0	0
Cc1ccc(C(=O)NC(=S)/C=C2\N(C)c3ccccc3C2(C)C)cc1	0	0	0	0	0	+
SMILES	IDE inh	IDE act	TPT1 inhibitor	CRFBP-R2 agonist	CRFBP-R2 block	Myeloid diff 2
Cc1nn(-c2ccccc2)c(C)c1/C=C1\C(=O)N(C)C(=S)N1C	0	0	0	0	0	0
Brc1ccc(-c2noc(CCc3ccccc3)n2)o1	0	0	0	0	61.2	0
O=C(Nc1ccccc1Cl)C1CCCN(S(=O)(=O)c2cccc3cccnc23)C1 (centres undefined)	0	0	0	0	0	?
CC(/C=C1\SC(=S)N(NS(=O)(=O)c2ccccc2)C1=O)=C\c1ccccc1	0	0	0	0	93	0
Cc1ccc2nc(NCCC(=O)O)nc(-c3ccccc3)c2c1	0	0	0	146	0	0
Cc1ccc(C(=O)NCc2ccco2)o1	0	0	0	0	0	+
COc1cccc(CN2CC(C(=O)NCc3cccc(N4CCCC4)c3)CCC2=O)c1 (centres undefined)	0	0	0	0	0	0
COC(=O)Nc1ccc([N+](=O)[O-])cc1OC	0	0	0	0	0	0
C[C@@H]1C(=O)N(c2ccccc2)[C@@H]1c1ccncc1	-	0	-	0	0	0
Cc1[nH]c(=O)[nH]c(=O)c1NC(=O)c1sc2nc3c(C)cccc3cc2c1N	0	0	0	0	0	+
Cc1ccc(-n2nc3c(=O)n(CC(=O)NCc4cccs4)nc(C)c3c2C)cc1	0	0	0	0	64	0
COCCNC(=O)c1ccccc1NC(=O)CSc1ccc(C)cc1	0	0	0	0	0	0
CC(C)c1ccc(N(C)C(=O)Cc2c(C(=O)O)n(C)c3ccccc23)cc1	0	0	0	0	0	+
O=C(Cc1c(F)cccc1Cl)NCC(=O)OCc1ccccc1	0	0	0	0	0	0
COc1ccc(-c2cc(=Nc3c(C)n(C)n(-c4ccccc4)c3=O)c3ccccc3o2)cc1	0	0	0	0	0	0
Oc1ccccc1-c1nnc(COc2ccc(Cl)cc2Cl)o1	0	0	0	0	0	+
C/C=C/C(=O)Nc1cccc(C2=NOC3(C2)C[C@@H](C(N)=O)N(C(=O)c2cc([N+](=O)[O-])cc([N+](=O)[O-])c2C)C3)c1 (some centres undefined)	0	0	0	232.2	0	0
CC1(Cc2ccc3c(c2)OCO3)NC(=O)NC1=O (centres undefined)	0	0	0	0	56.0	0
CC1=Nc2cccc3cccc(c23)N1	0	0	0	0	0	+
CS(=O)(=O)Nc1ccccc1C(=O)NCc1ccccc1Cl	0	0	0	0	61	0
CCc1ccc(NC(=O)CSc2nc(N)c(NC(=O)c3ccc(F)c(F)c3)c(=O)[nH]2)cc1	0	0	0	0	52.3	0
COc1cc(/C=C2/C(=O)NN(c3cccc(C)c3)C2=O)cc([N+](=O)[O-])c1O	0	0	0	0	0	0
O=[N+]([O-])c1ccc(Cl)c(-c2ccc(/C=N/n3cnnc3)o2)c1	0	0	0	0	0	0
CCN(C[C@H]1N[C@@](CC)(C(=O)OC)[C@H]2C(=O)N(Cc3ccccc3)C(=O)[C@@H]12)C(=O)Nc1ccc(C)cc1	0	0	-	0	0	+
COc1ccc(NC(=O)CSc2nnc(N)s2)c([N+](=O)[O-])c1	0	0	0	0	65.0	-
CCn1c(-c2ccc[nH]c2=O)nc2ccccc21	0	0	0	0	0	+
Nc1c(Cl)cc2c(c1Br)Cc1ccccc1-2	-	0	-	0	0	0
O=C(O)c1ccc(N2C(=O)CC(N3CCC(c4nc5ccccc5[nH]4)CC3)C2=O)cc1 (centres undefined)	0	0	0	0	0	0
CCOC(=O)c1[nH]c(C)c(C(=O)Nc2ccc(C)c(F)c2)c1C	0	0	0	0	0	0
CCOC(=O)[C@H](C)N1[C@H](C)[C@H](c2ccccc2)Oc2ccc(Cl)cc2S1(=O)=O	-	0	-	0	0	0
